Screen size: about 5,500 compounds; about 2,000 (36%) were called active. Roughly 18% stayed inconclusive and do not appear here. Rule as the data show it: active = normalized growth mostly below about 0.91 (no sharp cut-off); inconclusive = no clear call, values can overlap the other calls; inactive = mostly above about 0.92. The list shows a part of the results.
Test: chemical genetic growth profiling, strain panel (AID 1159580);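 also: tested at 20 µM; growth read once vehicle control cultures reached saturation at 30 °C; 1 = growth at the plate median or of vehicle wells; lower values mean less growth of the strain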
Conditions: growth OD

Measured: normalized growth

COc1cc(NC(C)CCCN)c2ncccc2c1 (configuration not stated)
inactive: S. cerevisiae deletion strains, locus YJR075W, strain HOC1, active compounds read low 1 | S. cerevisiae deletion strains, locus YKL009W, strain mrt4, active compounds read low 1.02 | S. cerevisiae deletion strains, locus YKL068W, active compounds read low 1.01 | S. cerevisiae deletion strains, locus YKL085W, strain MDH1 (second series), active compounds read low 1 | S. cerevisiae deletion strains, locus YKL085W, strain MDH1, active compounds read low 1 | S. cerevisiae deletion strains, locus YKL160W, strain elf1, active compounds read low 0.942 | S. cerevisiae deletion strains, locus YKL190W, strain CNB1, active compounds read low 1 | S. cerevisiae deletion strains, locus YKR001C, strain vps1, active compounds read low 1.01 | S. cerevisiae deletion strains, locus YKR026C, strain gcn3, active compounds read low 1.01 | S. cerevisiae deletion strains, locus YKR091W, strain srl3, active compounds read low 0.999 | S. cerevisiae deletion strains, locus YLL001W, strain dnm1, active compounds read low 0.965 | S. cerevisiae deletion strains, locus YLL026W, active compounds read low 0.998 | S. cerevisiae deletion strains, locus YLL041C, strain sdh2, active compounds read low 1 | S. cerevisiae deletion strains, locus YLR027C, strain aat2, active compounds read low 0.997 | S. cerevisiae deletion strains, locus YLR039C, strain RIC1, active compounds read low 1.03 | S. cerevisiae deletion strains, locus YLR058C, strain SHM2, active compounds read low 1.01 | S. cerevisiae deletion strains, locus YLR102C, strain apc9, active compounds read low 1.01 | S. cerevisiae deletion strains, locus YLR113W, strain HOG1, active compounds read low 1.06 | S. cerevisiae deletion strains, locus YLR221C, strain rsa3, active compounds read low 1.01 | S. cerevisiae deletion strains, locus YLR258W, strain gsy2, active compounds read low 1.04 | S. cerevisiae deletion strains, locus YLR262C, strain YPT6 (second series), active compounds read low 0.956 | S. cerevisiae deletion strains, locus YLR262C, strain YPT6, active compounds read low 1.05 | S. cerevisiae deletion strains, locus YLR268W, strain sec22, active compounds read low 1.02 | S. cerevisiae deletion strains, locus YLR320W, strain mms22, active compounds read low 0.987 | S. cerevisiae deletion strains, locus YLR330W, strain CHS5, active compounds read low 1 | S. cerevisiae deletion strains, locus YLR342W, strain FKS1 (second series), active compounds read low 0.947 | S. cerevisiae deletion strains, locus YLR342W, strain FKS1, active compounds read low 0.991 | S. cerevisiae deletion strains, locus YLR357W, strain rsc2, active compounds read low 0.991 | S. cerevisiae deletion strains, locus YLR370C, strain arc18, active compounds read low 1.02 | S. cerevisiae deletion strains, locus YLR371W, strain rom2, active compounds read low 1.01 | S. cerevisiae deletion strains, locus YLR384C, strain iki3, active compounds read low 1.02 | S. cerevisiae deletion strains, locus YLR418C, strain cdc73, active compounds read low 0.988 | S. cerevisiae deletion strains, locus YML016C, strain PPZ1, active compounds read low 1.01 | S. cerevisiae deletion strains, locus YML032C, strain rad52, active compounds read low 1.01 | S. cerevisiae deletion strains, locus YML120C, strain ndi1, active compounds read low 0.995 | S. cerevisiae deletion strains, locus YML124C, strain tub3, active compounds read low 1.01 | S. cerevisiae deletion strains, locus YMR058W, strain fet3, active compounds read low 0.999 | S. cerevisiae deletion strains, locus YMR078C, strain ctf18, active compounds read low 0.997 | S. cerevisiae deletion strains, locus YMR125W, strain sto1, active compounds read low 0.951 | S. cerevisiae deletion strains, locus YMR129W, active compounds read low 1.01 | S. cerevisiae deletion strains, locus YMR205C, strain PFK2, active compounds read low 0.962 | S. cerevisiae deletion strains, locus YMR223W, strain ubp8, active compounds read low 0.991 | S. cerevisiae deletion strains, locus YMR231W, strain pep5, active compounds read low 1.01 | S. cerevisiae deletion strains, locus YMR263W, strain SAP30, active compounds read low 1 | S. cerevisiae deletion strains, locus YMR307W, strain GAS1, active compounds read low 0.951 | S. cerevisiae deletion strains, locus YNL067W, strain RPL9B, active compounds read low 1.01 | S. cerevisiae deletion strains, locus YNL071W, strain lat1, active compounds read low 1.01 | S. cerevisiae deletion strains, locus YNL128W, strain TEP1, active compounds read low 1 | S. cerevisiae deletion strains, locus YNL153C, strain GIM3, active compounds read low 1.01 | S. cerevisiae deletion strains, locus YNL183C, strain NPR1, active compounds read low 0.972 | S. cerevisiae deletion strains, locus YNL209W, strain ssb2, active compounds read low 1 | S. cerevisiae deletion strains, locus YNL233W, strain BNI4, active compounds read low 1 | S. cerevisiae deletion strains, locus YNL248C, strain rpa49, active compounds read low 0.938 | S. cerevisiae deletion strains, locus YNL250W, strain rad50, active compounds read low 1.02 | S. cerevisiae deletion strains, locus YNL271C, strain bni1, active compounds read low 1.02 | S. cerevisiae deletion strains, locus YNL298W, strain CLA4, active compounds read low 1.02 | S. cerevisiae deletion strains, locus YNL307C, strain MCK1, active compounds read low 1 | S. cerevisiae deletion strains, locus YNL322C, strain KRE1 (second series), active compounds read low 1 | S. cerevisiae deletion strains, locus YNL322C, strain KRE1, active compounds read low 1 | S. cerevisiae deletion strains, locus YNR049C, strain mso1, active compounds read low 1 | S. cerevisiae deletion strains, locus YNR052C, strain pop2, active compounds read low 1.02 | S. cerevisiae deletion strains, locus YOL006C, strain TOP1, active compounds read low 1.03 | S. cerevisiae deletion strains, locus YOL012C, strain htz1 1 | S. cerevisiae deletion strains, locus YOL147C, strain pex11, active compounds read low 1.02 | S. cerevisiae deletion strains, locus YOR001W, strain rrp6, active compounds read low 1.02 | S. cerevisiae deletion strains, locus YOR061W, strain CKA2, active compounds read low 1 | S. cerevisiae deletion strains, locus YOR069W, strain VPS5, active compounds read low 1.01 | S. cerevisiae deletion strains, locus YOR070C, strain gyp1, active compounds read low 1.02 | S. cerevisiae deletion strains, locus YOR080W, strain dia2, active compounds read low 1.01 | S. cerevisiae deletion strains, locus YOR083W, strain WHI5, active compounds read low 0.958 | S. cerevisiae deletion strains, locus YOR106W, strain vam3, active compounds read low 0.959 | S. cerevisiae deletion strains, locus YOR136W, strain idh2, active compounds read low 1.01 | S. cerevisiae deletion strains, locus YOR144C, strain elg1, active compounds read low 1.01 | S. cerevisiae deletion strains, locus YOR184W, strain ser1, active compounds read low 1.04 | S. cerevisiae deletion strains, locus YOR231W, strain MKK1, active compounds read low 1 | S. cerevisiae deletion strains, locus YOR265W, strain rbl2, active compounds read low 1.02 | S. cerevisiae deletion strains, locus YOR270C, strain vph1, active compounds read low 1.05 | S. cerevisiae deletion strains, locus YOR290C, strain snf2, active compounds read low 0.997 | S. cerevisiae deletion strains, locus YOR316C, strain cot1, active compounds read low 1.01 | S. cerevisiae deletion strains, locus YPL051W, strain arl3, active compounds read low 0.982 | S. cerevisiae deletion strains, locus YPL055C, strain LGE1, active compounds read low 1 | S. cerevisiae deletion strains, locus YPL078C, strain atp4, active compounds read low 0.96 | S. cerevisiae deletion strains, locus YPL106C, strain sse1, active compounds read low 1 | S. cerevisiae deletion strains, locus YPL240C, strain hsp82, active compounds read low 1.01 | S. cerevisiae deletion strains, locus YPL241C, strain CIN2, active compounds read low 1 | S. cerevisiae deletion strains, locus YPL256C, strain CLN2, active compounds read low 1.07 | S. cerevisiae deletion strains, locus YPR119W, strain clb2, active compounds read low 1.01 | S. cerevisiae deletion strains, locus YPR141C, strain kar3, active compounds read low 1.01 | S. cerevisiae deletion strains, locus YPR163C, strain tif3, active compounds read low 1.01 | S. cerevisiae deletion strains, locus YPR167C, strain met16, active compounds read low 1.02 | S. cerevisiae deletion strains, strain wtn01, active compounds read low 1.02 | S. cerevisiae strains, strain wild type, active compounds read low 1
